Measurements taken from PubChem BioAssay AID1159580 (chemical genetic matrix, 2015).
Several values for one entry are separate records, joined by “and”; a condition that tells them apart may be missing. Equal values may be shown once. The campaign covered roughly 5,500 compounds. About 2,000 (36%) were called active. Another 18% or so got no clear call; they are omitted. No stated cut-off is given here; in the data, active means normalized growth mostly below about 0.91 (no sharp cut-off); inconclusive means no clear call, values can overlap the other calls; inactive means mostly above about 0.92. Some of the results follow.

Test: chemical genetic growth profiling, strain panel (AID 1159580);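 further: tested at 20 µM; growth read once vehicle control cultures reached saturation at 30 °C; 1 = growth at the plate median or of vehicle wells; lower values mean less growth of the strain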
Conditions: S. cerevisiae deletion strains, growth OD

Measured: normalized growth

CCOC(=O)C1C(C=C(C)C)C1(C)C (stereo unspecified)
inactive: locus YAL013W, strain DEP1, active compounds read low 0.998 | locus YAL021C, strain ccr4, active compounds read low 0.989 | locus YAL026C, strain drs2, active compounds read low 1.01 | locus YAL030W, strain snc1, active compounds read low 1 | locus YBL061C, strain skt5, active compounds read low 1.01 | locus YBR009C, strain hhf1, active compounds read low 0.998 | locus YBR021W, strain FUR4, active compounds read low 0.979 | locus YBR023C, strain chs3, active compounds read low 1 | locus YBR171W, strain sec66, active compounds read low 1 | locus YBR229C, strain ROT2, active compounds read low 1 | locus YBR231C, strain swc5, active compounds read low 0.995 | locus YBR279W, strain paf1, active compounds read low 1 | locus YCL011C, strain gbp2, active compounds read low 0.992 | locus YCL016C, strain dcc1, active compounds read low 1.01 | locus YCL029C, strain bik1, active compounds read low 1.02 | locus YCL061C, strain MRC1, active compounds read low 0.996 | locus YCL069W, strain vba3, active compounds read low 1 | locus YCR088W, strain abp1, active compounds read low 1 | locus YDL005C, strain med2, active compounds read low 0.991 | locus YDL035C, strain GPR1, active compounds read low 1.01 | locus YDL040C, strain nat1, active compounds read low 1.02 | locus YDL074C, strain BRE1, active compounds read low 1.03 | locus YDL101C, strain DUN1, active compounds read low 1 | locus YDL185W, strain tfp1, active compounds read low 1.02 | locus YDL192W, strain arf1, active compounds read low 1 | locus YDR001C, strain nth1, active compounds read low 1 | locus YDR069C, strain doa4, active compounds read low 1 | locus YDR101C, strain arx1, active compounds read low 1.01 | locus YDR137W, strain rgp1, active compounds read low 1.01 | locus YDR159W, strain sac3, active compounds read low 0.939 | locus YDR162C, strain NBP2, active compounds read low 1.01 | locus YDR195W, strain ref2 0.99 | locus YDR297W, strain sur2, active compounds read low 0.991 | locus YDR318W, strain mcm21, active compounds read low 1.01 | locus YDR334W, strain swr1, active compounds read low 1.01 | locus YDR335W, strain msn5, active compounds read low 1 | locus YDR388W, active compounds read low 1.01 | locus YDR392W, strain spt3, active compounds read low 0.876 | locus YDR502C, strain sam2, active compounds read low 1.01 | locus YEL003W, strain gim4, active compounds read low 1.02 | locus YEL037C, strain rad23, active compounds read low 1 | locus YEL061C, strain CIN8 (second series), active compounds read low 1.01 | locus YEL061C, strain CIN8, active compounds read low 1 | locus YER015W, strain faa2, active compounds read low 1 | locus YER016W, strain bim1, active compounds read low 0.978 | locus YER110C, active compounds read low 1.02 | locus YER111C, strain swi4, active compounds read low 0.997 | locus YER155C, strain BEM2 (second series), active compounds read low 0.981 | locus YER155C, strain BEM2, active compounds read low 1 | locus YER167W, strain BCK2, active compounds read low 0.998 | locus YFR010W, strain ubp6, active compounds read low 1 | locus YGL078C, strain dbp3, active compounds read low 1 | locus YGL086W, strain mad1, active compounds read low 1.01 | locus YGL167C, strain pmr1, active compounds read low 1 | locus YGL173C, strain kem1, active compounds read low 1 | locus YGL227W, strain vid30, active compounds read low 1 | locus YGL240W, strain doc1, active compounds read low 0.97 | locus YGL248W, strain PDE1, active compounds read low 1.01 | locus YGL253W, strain hxk2, active compounds read low 1.02 | locus YGR078C, strain PAC10, active compounds read low 1.01 | locus YGR135W, strain pre9, active compounds read low 0.993 | locus YGR252W, strain gcn5, active compounds read low 0.982 | locus YHR013C, strain ard1, active compounds read low 1 | locus YHR027C, strain rpn1, active compounds read low 1 | locus YHR030C, strain SLT2, active compounds read low 1 and 1.04 | locus YHR079C, strain IRE1 (second series), active compounds read low 1 | locus YHR079C, strain IRE1, active compounds read low 1.04 | locus YHR094C, strain hxt1, active compounds read low 1.01 | locus YHR129C, strain ARP1, active compounds read low 1 | locus YHR142W, strain chs7, active compounds read low 1.01 | locus YHR200W, strain rpn10, active compounds read low 1.02 | locus YIL066C, strain RNR3, active compounds read low 0.996 | locus YIL073C, strain SPO22, active compounds read low 1.06 | locus YIL125W, strain kgd1, active compounds read low 1.01 | locus YIR030C, strain dcg1, active compounds read low 1.01 | locus YJL092W, strain hpr5, active compounds read low 1 | locus YJL095W, strain BCK1 (second series), active compounds read low 1.02 | locus YJL095W, strain BCK1, active compounds read low 1 and 1.02 | locus YJL115W, strain asf1, active compounds read low 0.999 | locus YJL129C, strain trk1, active compounds read low 0.984 | locus YJL134W, strain LCB3, active compounds read low 1 | locus YJL154C, strain vps35, active compounds read low 1 | locus YJL164C, strain tpk1, active compounds read low 0.989 | locus YJL166W, strain qcr8, active compounds read low 0.996 | locus YJL168C, strain set2, active compounds read low 1.01 | locus YJL187C, strain SWE1 (second series), active compounds read low 1 | locus YJR043C, strain POL32, active compounds read low 0.988 | locus YJR066W, strain TOR1, active compounds read low 0.991 | locus YKL009W, strain mrt4, active compounds read low 1.06 | locus YKL068W, active compounds read low 1.01 | locus YKL085W, strain MDH1 (second series), active compounds read low 1.01 | locus YKL085W, strain MDH1, active compounds read low 1.01 | locus YKL160W, strain elf1, active compounds read low 1.01 | locus YKL190W, strain CNB1, active compounds read low 0.983 | locus YKR001C, strain vps1, active compounds read low 1.04 | locus YKR026C, strain gcn3, active compounds read low 1 | locus YKR091W, strain srl3, active compounds read low 0.997 | locus YLL001W, strain dnm1, active compounds read low 0.978 | locus YLL026W, active compounds read low 1.01 | locus YLL041C, strain sdh2, active compounds read low 1.01 | locus YLR027C, strain aat2, active compounds read low 0.982 | locus YLR039C, strain RIC1, active compounds read low 1.01 | locus YLR058C, strain SHM2, active compounds read low 1 | locus YLR102C, strain apc9, active compounds read low 1.01 | locus YLR113W, strain HOG1, active compounds read low 1.04 | locus YLR221C, strain rsa3, active compounds read low 1.01 | locus YLR258W, strain gsy2, active compounds read low 1.01 | locus YLR262C, strain YPT6 (second series), active compounds read low 1.01 | locus YLR262C, strain YPT6, active compounds read low 1.02 | locus YLR268W, strain sec22, active compounds read low 1.03 | locus YLR320W, strain mms22, active compounds read low 0.976 | locus YLR330W, strain CHS5, active compounds read low 1.03 | locus YLR342W, strain FKS1 (second series), active compounds read low 0.98 | locus YLR342W, strain FKS1, active compounds read low 1 | locus YLR357W, strain rsc2, active compounds read low 0.925 | locus YLR370C, strain arc18, active compounds read low 1.02 | locus YLR371W, strain rom2, active compounds read low 1.01 | locus YLR384C, strain iki3, active compounds read low 0.995 | locus YLR418C, strain cdc73, active compounds read low 1.02 | locus YML016C, strain PPZ1, active compounds read low 1.01 | locus YML032C, strain rad52, active compounds read low 1 | locus YML120C, strain ndi1, active compounds read low 0.994 | locus YML124C, strain tub3, active compounds read low 1 | locus YMR058W, strain fet3, active compounds read low 1 | locus YMR078C, strain ctf18, active compounds read low 1 | locus YMR125W, strain sto1, active compounds read low 0.983 | locus YMR129W, active compounds read low 1 | locus YMR205C, strain PFK2, active compounds read low 0.995 | locus YMR223W, strain ubp8, active compounds read low 0.992 | locus YMR231W, strain pep5, active compounds read low 0.999 | locus YMR307W, strain GAS1, active compounds read low 1.02 | locus YNL067W, strain RPL9B, active compounds read low 1 | locus YNL071W, strain lat1, active compounds read low 1.01 | locus YNL183C, strain NPR1, active compounds read low 0.981 | locus YNL209W, strain ssb2, active compounds read low 0.99 | locus YNL233W, strain BNI4, active compounds read low 1 | locus YNL248C, strain rpa49, active compounds read low 0.95 | locus YNL250W, strain rad50, active compounds read low 1.02 | locus YNL271C, strain bni1, active compounds read low 1.02 | locus YNL298W, strain CLA4, active compounds read low 1.01 | locus YNL307C, strain MCK1, active compounds read low 1.02 | locus YNL322C, strain KRE1 (second series), active compounds read low 0.969 | locus YNR049C, strain mso1, active compounds read low 1 | locus YNR052C, strain pop2, active compounds read low 1.01 | locus YOL012C, strain htz1 0.867 | locus YOL147C, strain pex11, active compounds read low 1.01 | locus YOR001W, strain rrp6, active compounds read low 0.981 | locus YOR061W, strain CKA2, active compounds read low 1 | locus YOR069W, strain VPS5, active compounds read low 1 | locus YOR070C, strain gyp1, active compounds read low 0.996 | locus YOR080W, strain dia2, active compounds read low 0.991 | locus YOR083W, strain WHI5, active compounds read low 0.937 | locus YOR106W, strain vam3, active compounds read low 1 | locus YOR136W, strain idh2, active compounds read low 1.02 | locus YOR144C, strain elg1, active compounds read low 1.01 | locus YOR184W, strain ser1, active compounds read low 1.01 | locus YOR231W, strain MKK1, active compounds read low 1.03 | locus YOR265W, strain rbl2, active compounds read low 1.01 | locus YOR270C, strain vph1, active compounds read low 1.03 | locus YOR290C, strain snf2, active compounds read low 1.01 | locus YOR316C, strain cot1, active compounds read low 1.01 | locus YPL051W, strain arl3, active compounds read low 1 | locus YPL078C, strain atp4, active compounds read low 0.991 | locus YPL106C, strain sse1, active compounds read low 0.963 | locus YPL240C, strain hsp82, active compounds read low 0.998 | locus YPL256C, strain CLN2, active compounds read low 1.02 | locus YPR119W, strain clb2, active compounds read low 1.01 | locus YPR141C, strain kar3, active compounds read low 1.01 | locus YPR163C, strain tif3, active compounds read low 1.01 | locus YPR167C, strain met16, active compounds read low 1.03 | strain wtn01, active compounds read low 1.02
